Assay outcomes: PubChem BioAssay, National Center for Advancing Translational Sciences (NCATS)
Shiga inhibitor – Shiga toxin inhibition. Vero cells, Shiga toxin protein synthesis inhibition reporter. inhibition, % at 38.7 µM. 290,000 compounds, 9.2% hits. AID 2315; in the data active means inhibition mostly above about 28%, no sharp cut-off; inactive means mostly below about 43%; further: 0% is about no effect
Pf growth 48h – inhibits P. falciparum growth in the first generation, 48 h | Potency, µM (top dose mostly 28.7 µM), for inactives: at the top dose activity change, negative = inhibition, actives largely listed as inhibitors | AID 504832 | P. falciparum luciferase growth in erythrocytes, 48 h | 310,000 compounds, 5.9% hits; further: potency means the concentration at half of the fitted maximal effect; on the % scale 0 is the no-effect control and ±100 the full control effect
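Luciferase-expressing P. falciparum in infected erythrocytes (2% hematocrit, 0.1% parasitemia final) in RPMI 1640/0.5% Albumax were exposed to compound for 48 hours at 37 C, 5% CO2; growth read as luminescence.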
Sm TGR inh – inhibitors of Schistosoma mansoni thioredoxin glutathione reductase; 360,000 compounds, 3% hits; Potency, µM (titrated, usually from 114 µM), without a hit: at the highest dose activity change, negative = inhibition, hits mostly inhibitors; Q962Y6; purified TGR, DTNB reduction, TNB absorbance 405 nm; further: potency means the concentration at half of the fitted maximal effect; on the % scale 0 is the no-effect control and ±100 the full control effect; nearly all actives have a fitted effect of over 60% in size
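First, TGR (20 nM dispensed) and NADPH were mixed with compound. Second, a 15 min room-temperature incubation followed. Third, further NADPH and then DTNB were added to start the reaction. Finally, TNB absorbance was monitored kinetically.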
NS1 function inh – inhibitors of influenza NS1 protein function; Potency, µM (top dose mostly 46.1 µM), for inactives: top-dose activity, positive = more growth; 270,000 compounds, 0.4% hits; AID 2326; calls by dose curve; further: potency means the concentration at half of the fitted maximal effect; actives are rising curves; nearly all actives have a fitted effect of over 50% in size
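Recovery from NS1-induced slow growth read by OD600 in budding yeast switched to galactose assay medium (pH 6.0, -URA) at 1:100 dilution. Compound 23 nl per well; the matching strain lacking NS1 serves as control.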
CHX counter – affects cycloheximide protein synthesis inhibition readout, counter-screen | cell reporter, cycloheximide protein synthesis inhibition counterscreen | AID 2314 | max response, % | 300,000 compounds, 12% hits; in the data active means max response mostly above about 13%, no sharp cut-off; inactive means mostly below about 14%; further: read at 38.3 µM for the half of the compounds with a filed dose; 0% is about no effect
Pf growth 96h – P. falciparum growth inhibition at 96 hour, primary screen for plastid delayed-death inhibitors | 320,000 compounds, 6.9% hits | P. falciparum luciferase reporter growth, 96 h | AID 504834 | Potency, µM (highest dose often 28.7 µM), inactives show top-dose activity change, negative = inhibition, usual class: inhibitors; further: potency means the concentration at half of the fitted maximal effect; on the % scale 0 is the no-effect control and ±100 the full control effect
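Readout is luminescence from an integrated firefly luciferase in P. falciparum. Red cells, 2% hematocrit and 0.05% parasitemia final, were cultured with compound through two parasite generations (96 hours) at 37 C, 5% CO2.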
An asterisk follows results filed as active; i = inactive; ? = inconclusive; · = no result shown. The list is not random: actives were taken first. Their share in the collection is about 21%. Unless noted, the call rests on the fitted dose curve; in most records, active means well fitted curve in the direction sought with a large enough effect; inconclusive means small, poorly fitted or top-dose-only effect, or another doubt; inactive means no such curve, though single readings can be large; an effect the other way counts as inactive or inconclusive.

SMILES	Shiga inhibitor	Pf growth 48h	Sm TGR inh	NS1 function inh	CHX counter	Pf growth 96h
NC(=O)CC(NC(=O)Cc1cccc2ccccc12)c1ccc(NCCc2ccccc2F)c([N+](=O)[O-])c1 (configuration not stated)	-5.1	?	6.2%	-1.4%	1.5	?
CC(C)n1ncc2c(C(=O)N3CCN(Cc4ccc(Cl)s4)CC3)cc(C3CC3)nc21	·	13.1µM*	-17.1%	·	·	?
CCc1nnc(NC(=O)c2ccc(S(=O)(=O)N3CCCCCC3)cc2)s1	-12.4	1.6%	-0.5%	3.6%	-2.6	·
Cc1ccc(-c2onc3ccc(Cl)cc23)cc1	23.7	-1.4%	1.7%	5.2%	7.0	19.4%
CC1CCN(C(=O)COC(=O)c2ccc3c(c2)OCO3)CC1	82.4*	149.5%	1.7%	·	33.9*	245.6%
CS(=O)(=O)N1CCN(Cc2cc(=O)n3ccsc3n2)CC1	1.0	-6.5%	1.5%	-8.8%	0.8	-5.2%
N.N.O=C(O)C1(C(=O)O)CCC1.[Pt]	·	·	·	2.1%	·	·
Cn1ncc([N+](=O)[O-])c1C(=O)Nc1ccc(-c2nc3ccccc3[nH]2)cc1	48.1*	?	-10.1%	-20.3%	41.9*	?
CC1CCc2[nH]c3ccc(C(=O)N4CCCC(C(F)(F)F)C4)cc3c2C1 (configuration not stated)	·	?	-7.6%	·	·	?
COc1ccccc1NS(=O)(=O)c1ccc(NC(=O)c2ccncc2)cc1	-5.9	-27.3%	-0.2%	·	3.1	-0.3%
COc1cccc(Nc2ncnc3sccc23)c1	129.5*	145.6%	-11.6%	-17.1%	23.4*	166.4%
O=S(=O)(Nc1ccc(-c2ccc(N3CCCC3)nn2)cc1)c1cccc(C(F)(F)F)c1	·	·	-10.0%	·	·	·
CC1=C(/C=C/C(C)=C/C=C/C(C)=C/C(=O)Oc2c(C)c(C)c3c(c2C)CC[C@@](C)(CCC[C@H](C)CCC[C@H](C)CCCC(C)C)O3)C(C)(C)CCC1	·	-0.8%	·	·	·	10.0%
CCCCCOc1ccc(/C=C/C(=O)Nc2sc(C)c(C)c2C(=O)OCC)cc1OC	·	·	-2.5%	·	·	·
O=S1(=O)CC(O)C(Nc2ccc(Cl)cc2)C1 (configuration not stated)	-4.6	9.9%	1.8%	-1.5%	0.8	3.7µM*
O=C(c1ccc(F)cc1F)N1CCN(c2ncccn2)CC1	-20.7	36.3%	-19.0%	6.7%	-1.8	122.7%
O=C1NC(=O)N(Cc2ccco2)C(=O)/C1=C/c1ccc(-c2cccc([N+](=O)[O-])c2)o1	4.2	-1.6%	39.8µM*	-11.2%	0.8	20.7%
COCCCNC(=O)c1cnc2c(-c3ccc(F)cc3)c(C)nn2c1C	·	·	2.4%	·	·	·
Cc1ccc(Nc2nc(C(=O)N3CCC(C(=O)N4CCN(C)CC4)CC3)cs2)cc1	17.0	6.8%	0.0%	-8.3%	19.1*	·
Cc1cc2cc(CNC(=O)Nc3ccccc3)ccc2[nH]1	94.9*	156.3%	-15.3%	·	27.5*	88.3%
COc1ccc(OCC(=O)N2CCN(C(=O)c3ccccc3)CC2)cc1	17.7	2.7%	-7.0%	-1.7%	0.8	·
O=c1cc(CN2CCN(C/C=C/c3ccccc3)CC2)c2cc(O)c(-c3ccccc3)cc2o1	-8.6	0.928µM*	-3.6%	14.6%	-2.0	1.04µM*
Cc1cccc(-c2nn(-c3ccccc3)cc2C(=O)N2CCN(C3CCS(=O)(=O)C3)CC2)c1 (configuration not stated)	·	7.0%	-13.8%	·	·	1.9%
Cc1ccc(-c2nc(Cn3c(SCc4ccc(F)cc4)nc4cccnc43)c(C)o2)cc1	·	·	0.8%	·	·	·
C/C=C/C(=O)Nc1cccc(C2=NOC3(C2)C[C@@H](C(N)=O)N(C(=O)C(c2ccccc2)c2ccccc2)C3)c1 (some centres not stated)	-6.2	11.7µM*	27.5%	-11.2%	-1.2	13.1µM*
COc1ccc2[nH]c3c(=S)nc[nH]c3c2c1	31.0	56.6%	-28.7%	1.5%	8.7	4.0%
COc1ccc(C[C@@H](NS(=O)(=O)c2ccc(C(=O)O)cc2)C(=O)O)cc1	-10.2	-27.0%	-1.7%	·	10.0	-5.0%
COc1ccc(/C=C2\CCC(C3CCCC3)C2=O)c(OC)c1OC (configuration not stated)	3.0	5.7%	-26.6%	5.2%	-2.1	?
Cc1ccc(NC(=O)NCC2CC2(Cl)Cl)cc1 (configuration not stated)	125.3*	103.4%	0.2%	-18.6%	30.5*	131.3%
